S2 tox – viability counter-screen for ATXN expression inhibitors; hit rate 0.49% among 400,000; S2 cells (HEK-293 line with an ATXN2-luciferase reporter) viability, CellTiter-Fluor protease fluorescence, 24 h; AID 651635; Potency, µM (doses to about 56.7 µM), hits mostly cytotoxic; further: nearly all actives have a fitted effect of over 40% in size
ATXN2 expr inh – ATXN2 expression inhibition; HEK-293 ATXN2-luciferase reporter, luminescence, 24 h; Potency, µM (doses to about 57 µM), for inactives: at the top dose activity change, negative = inhibition, actives largely listed as inhibitors; hit rate 0.72% among 360,000; AID 1745845; further: on the % scale 0 is the no-effect control and ±100 the full control effect; nearly all actives have a fitted effect of over 55% in size
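ATXN2-luciferase reporter cells (luciferase flanked by upstream and downstream ATXN2 gene portions) were treated 24 h at 37 °C with compounds at up to 57 uM. SteadyGlo luminescence gave expression; GF-AFC fluorescence gave viability.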
TGFb SMAD3 inh – blocks TGF-b signaling; HepG2 CAGA-GFP TGF-b/SMAD3 reporter, GFP fluorescence, 18 h; TGF-beta stimulated, 500 pg/mL final; Potency, µM (doses to about 46.1 µM), for inactives: at the top dose activity, negative = inhibition, most hits filed as inhibitors; hit rate 1.2% among 410,000; further: on the % scale 0 is the no-effect control and ±100 the full control effect; nearly all actives have a fitted effect of over 65% in size
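Smad-responsive CAGA-GFP expression was quantified in HEPG2 cells exposed to compounds and 500 pg/mL final TGF-beta for 18 h at 37 degrees C; unstimulated wells defined full inhibition.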
Nrf2 block – Nrf2 pathway inhibition. A549 ARE-Fluc reporter, luciferase luminescence, 18-24 h. Potency, µM (highest dose often 46 µM), for the others: at the highest dose activity change, negative = inhibition, actives largely listed as inhibitors. hit rate 2.1% among 360,000; further: on the % scale 0 is the no-effect control and ±100 the full control effect; nearly all actives have a fitted effect of over 60% in size
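Cells were seeded and rested 2 h, then exposed to compounds for 18-24 h. CellTiter-Fluor was read first as a viability measure. BugLite was added 15 min before the final luminescent read of ARE-luciferase activity in A549 cells.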
A549 tox-1 – counter-screen for Nrf2 inhibitors: cytotoxicity in A549 cells | Potency, µM (series often up to 46 µM), for inactives: top-dose activity change, negative = cytotoxicity, usual class: inhibitors | hit rate 0.16% among 390,000 | A549 ARE-Fluc cells, CellTiter-Fluor viability, 18-24 h; further: on the % scale 0 is the no-effect control and ±100 the full control effect
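Cytotoxicity counterscreen: CellTiter-Fluor fluorescence was measured in A549 ARE_Fluc cells after 18-24 h of compound exposure in a concentration series. The subsequent BugLite luminescent read reports ARE-luciferase activity.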
HepG2 viability – HepG2 cytotoxicity, counter-screen for TGF-b inhibitors; HepG2 CAGA-GFP viability, ATP luminescence, 18 h; Potency, µM (doses to about 46.1 µM), inactives show at the highest dose activity change, negative = cytotoxicity, usual class: cytotoxic; hit rate 0.76% among 410,000; AID 588856
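CellTiter-Glo luminescence gave cytotoxicity after 18 hours at 37 degrees C. The cells were HepG2 CAGA-GFP in 1% FBS DMEM, stimulated with 500 pg/mL TGF-beta after compound addition. %Activity was normalised to no-cell wells (complete cell-killing) and DMSO (no toxicity), and curves were fitted and classified.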
FLuc counter 3 – counter-screen for Nrf2 inhibitors: firefly luciferase enzyme inhibition; Potency, µM (highest dose often 57.5 µM), for the others: at the highest dose activity change, negative = inhibition, hits mostly inhibitors; shares compounds with Nrf2 block; AID 720522; purified firefly luciferase, luminescence inhibition; hit rate 4% among 1,400; further: on the % scale 0 is the no-effect control and ±100 the full control effect; nearly all actives have a fitted effect of over 65% in size
Target sequence (P08659 whole entry, looked up): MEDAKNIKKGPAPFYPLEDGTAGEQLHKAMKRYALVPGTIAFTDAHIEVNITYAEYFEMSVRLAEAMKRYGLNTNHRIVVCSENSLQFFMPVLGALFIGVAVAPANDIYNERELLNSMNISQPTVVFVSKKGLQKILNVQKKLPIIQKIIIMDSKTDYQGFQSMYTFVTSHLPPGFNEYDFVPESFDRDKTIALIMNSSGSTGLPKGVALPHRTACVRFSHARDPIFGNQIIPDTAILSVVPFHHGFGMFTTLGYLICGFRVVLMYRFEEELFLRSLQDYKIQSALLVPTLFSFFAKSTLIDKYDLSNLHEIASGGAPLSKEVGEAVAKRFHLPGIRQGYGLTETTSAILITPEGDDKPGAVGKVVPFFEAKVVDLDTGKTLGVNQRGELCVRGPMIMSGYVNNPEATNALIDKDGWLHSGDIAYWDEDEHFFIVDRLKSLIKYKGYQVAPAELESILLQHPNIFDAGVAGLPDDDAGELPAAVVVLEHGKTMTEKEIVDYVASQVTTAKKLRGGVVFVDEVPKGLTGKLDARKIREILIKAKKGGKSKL
A549 tox-2 – counter-screen for Nrf2 inhibitors: cytotoxicity in A549 ARE cells | Potency, µM (titrated, usually from 46.1 µM), for the others: top-dose activity change, negative = cytotoxicity, hits mostly inhibitors | shares compounds with Nrf2 block | hit rate 2% among 1,400 | A549 ARE-Fluc cells, cytotoxicity counterscreen;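 further: cells exposed to compounds for 18 to 24 hours; on the % scale 0 is the no-effect control and ±100 the full control effect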
ARE-Fluc inh – reduces Nrf2 ARE reporter signal in A549 cells; shares compounds with Nrf2 block; A549 ARE-firefly luciferase reporter, luminescence; Potency, µM (titrated, usually from 46.1 µM), for the others: at the highest dose activity change, negative = inhibition, usual class: inhibitors; hit rate 74% among 1,400; AID 720524; further: on the % scale 0 is the no-effect control and ±100 the full control effect; nearly all actives have a fitted effect of over 65% in size
* = called active by the depositor; [ ] = another dose, or the depositor's remark. The list is not random: actives were taken first. Their share in the collection is about 3.8%. The call rests on the fitted dose curve; in most records, active means well fitted curve in the direction sought with a large enough effect; inconclusive means small, poorly fitted or top-dose-only effect, or another doubt; inactive means no such curve, though single readings can be large; an effect the other way counts as inactive or inconclusive. Potency means the concentration at half of the fitted maximal effect.

How did CCOC(=O)c1sc2nc(C)nc(NCc3cccnc3)c2c1C do in these assays?
S2 tox: inactive; ATXN2 expr inh: 6.6%; TGFb SMAD3 inh: 1.0%; Nrf2 block: -5.4%; A549 tox-1: -2.3%; HepG2 viability: 4.1%

What do the screens show for `O=C(OCC(=O)N1CCN(C(=O)c2ccco2)CC1)c1cccc(S(=O)(=O)N2CCc3ccccc32)c1`?
S2 tox: inactive; ATXN2 expr inh: -32.6%; TGFb SMAD3 inh: inconclusive; Nrf2 block: -18.4%; A549 tox-1: 10.5%; HepG2 viability: -13.4%

What do the screens show for `CCN1CCN(Cc2ccc(NC(=O)c3cc(NC(=O)c4cc(C)on4)cc(OC)c3)cc2C(F)(F)F)CC1`?
S2 tox: inconclusive; ATXN2 expr inh: inconclusive; TGFb SMAD3 inh: inconclusive; Nrf2 block: 9.2%; A549 tox-1: -1.0%; HepG2 viability: -36.7%

What do the screens show for `CCCC(O)(c1ccc(OC)cc1)C(CN1CCOCC1)c1ccc(Cl)cc1` (centres undefined)?
S2 tox: inactive; TGFb SMAD3 inh: inconclusive; Nrf2 block: -14.8%; A549 tox-1: -14.0%; HepG2 viability: -76.4%

Results for CC1Cc2cc(S(=O)(=O)CCC(=O)Nc3ccc(OC(F)(F)F)cc3)ccc2N1C(=O)C1CC1 (centres undefined) ?
TGFb SMAD3 inh: inconclusive; Nrf2 block: 23.1µM*; A549 tox-1: 1.3%; HepG2 viability: -35.2%

How did CCn1ncc(/C=C/C(=O)Nc2c(C)nn(Cc3ccc(Cl)cc3Cl)c2C)c1C do in these assays?
S2 tox: inconclusive; ATXN2 expr inh: inconclusive; TGFb SMAD3 inh: -9.9%; Nrf2 block: 5.8µM*; A549 tox-1: inconclusive; HepG2 viability: -9.9%; FLuc counter 3: -10.3%; A549 tox-2: -23.3%

Results for c1ccc(Nc2ncnc3sccc23)cc1 ?
S2 tox: inactive; ATXN2 expr inh: 17.6%; TGFb SMAD3 inh: 31.3%; Nrf2 block: 2.3%; A549 tox-1: 3.5%; HepG2 viability: 1.4%

How did N=c1ccn(Cc2ccc(F)cc2)cc1 do in these assays?
S2 tox: inactive; TGFb SMAD3 inh: -16.7%; Nrf2 block: 2.31µM*; A549 tox-1: -12.7%; HepG2 viability: 20.1%; FLuc counter 3: inconclusive; A549 tox-2: 20.6µM*; ARE-Fluc inh: 23.1µM*

What do the screens show for `CCCCCCCn1c2c(c(=N)c3ccccc31)CCC2`?
S2 tox: inconclusive; TGFb SMAD3 inh: inconclusive; Nrf2 block: 2.31µM*; A549 tox-1: inconclusive; HepG2 viability: 2.1%; FLuc counter 3: 2.7%; A549 tox-2: inconclusive; ARE-Fluc inh: 1.46µM*

How did Cc1ccc(Cn2c(C(CO)Nc3nc(-c4ccc(Cl)c([N+](=O)[O-])c4)cs3)nc3ccccc32)cc1 (centres undefined) do in these assays?
S2 tox: inconclusive; ATXN2 expr inh: -21.0%; TGFb SMAD3 inh: 15.8µM*; Nrf2 block: 0.6%; A549 tox-1: -12.5%; HepG2 viability: -40.0%

Results for CN(C)S(=O)(=O)c1cccc(NC(=O)c2cccc(S(=O)(=O)N3CCc4ccccc43)c2)c1 ?
S2 tox: inconclusive; TGFb SMAD3 inh: inconclusive; Nrf2 block: 4.61µM*; A549 tox-1: -11.7%; HepG2 viability: -19.4%; FLuc counter 3: 0.3%; A549 tox-2: -10.2%; ARE-Fluc inh: 16.4µM*

How did CC(=O)c1ccc(C(=O)N(CCCN(C)C)c2nc3c(C)c(C)ccc3s2)cc1 do in these assays?
S2 tox: inactive; ATXN2 expr inh: -31.1%; TGFb SMAD3 inh: inconclusive; Nrf2 block: 7.2%; A549 tox-1: 8.8%; HepG2 viability: -56.5%

Results for C=CCc1cccc(/C=N/NC(=O)CCC(=O)Nc2ccc(F)cc2)c1O ?
S2 tox: inactive; ATXN2 expr inh: 3.55µM*; TGFb SMAD3 inh: inconclusive; Nrf2 block: -10.5%; A549 tox-1: 7.1%; HepG2 viability: -16.4%

Results for C[n+]1ccccc1/C=C/c1ccc(F)c(F)c1 ?
S2 tox: inactive; ATXN2 expr inh: -3.9%; TGFb SMAD3 inh: -5.3%; Nrf2 block: -14.4%; A549 tox-1: 5.9%; HepG2 viability: -9.5%

Results for CCc1c(C)nc2ncnn2c1N1CCC(C(=O)Nc2ccc(C)cc2)CC1 ?
S2 tox: inactive; ATXN2 expr inh: inconclusive; TGFb SMAD3 inh: -26.3%; Nrf2 block: 13µM*; A549 tox-1: -1.4%[1.84 µM]; HepG2 viability: -8.8%

What do the screens show for `Cc1ncc(CO)c2c1Oc1nc(-c3ccccc3)nc(SCC(=O)Nc3cccc(O)c3)c1C2`?
S2 tox: inconclusive; TGFb SMAD3 inh: 12.6µM*; Nrf2 block: 1.84µM*; A549 tox-1: inconclusive; HepG2 viability: -38.6%; FLuc counter 3: -2.2%; A549 tox-2: -14.4%; ARE-Fluc inh: 5.8µM*

How did Nc1cc(Nc2ccccc2)ccn1 do in these assays?
S2 tox: inactive; ATXN2 expr inh: -14.5%; TGFb SMAD3 inh: -0.6%; Nrf2 block: 5.2%; A549 tox-1: -3.5%; HepG2 viability: 1.3%

Results for COc1ccc(N(CC(O)Cn2c3ccccc3c3ccccc32)S(=O)(=O)c2ccccc2)cc1 (centres undefined) ?
S2 tox: inactive; ATXN2 expr inh: -5.6%; TGFb SMAD3 inh: inconclusive; A549 tox-1: -20.7%; HepG2 viability: -33.9%

Results for COc1cc(OC)c(NC(=O)c2cc(C(C)=O)n3ccccc23)cc1Cl ?
TGFb SMAD3 inh: 1.3%; Nrf2 block: inconclusive; A549 tox-1: 22.8%; HepG2 viability: -29.8%

What do the screens show for `CC(=O)NC1CCCN(O)C(=O)/C=C(\C)CCOC(=O)C(NC(C)=O)CCCN(O)C(=O)/C=C(\C)CCOC(=O)C(NC(C)=O)CCCN(O)C(=O)/C=C(\C)CCOC1=O` (centres undefined)?
S2 tox: inactive; ATXN2 expr inh: -4.7%; TGFb SMAD3 inh: 4.3%; Nrf2 block: 0.6%; A549 tox-1: 0.7%; HepG2 viability: 3.0%

Screens from PubChem.
